Holding throughout (assay): NCI-60 one-dose screen, 48 h (100 = growth as untreated, 0 = no growth, -100 = all killed)
Holding throughout (conditions): 10 µM unless noted

Test [1] concerns HCT-15 colon.
Test [2] has as its system HT29 colon.
Test [3] deals with SNB-75 CNS.
Test [4] has as its system SNB-19 CNS.
Test [5] has as its system PC-3 prostate.
The subject of test [6] is SK-MEL-5 melanoma.
Test [7] deals with UACC-62 melanoma.
Test [8] deals with LOX IMVI melanoma.
The test system of test [9] is SK-MEL-28 melanoma.
The test system of test [10] is SK-MEL-2 melanoma.
The test system of test [11] is EKVX NSCLC.
For test [12], the system named is SN12C renal.
The subject of test [13] is UO-31 renal.
The test system of test [14] is TK-10 renal.
Test [15] concerns ACHN renal.
In test [16] the test system is CAKI-1 renal.
The test system of test [17] is A498 renal.
Test [18] concerns MOLT-4 leukemia.
The test system of test [19] is CCRF-CEM leukemia.

Each structure is given as a SMILES string. About 83,000 compounds went through this panel and 20% of them were active in at least one assay; those are over-represented in the sample as a whole.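 For each line, cells grew in 96-well plates with the test compound present at a single concentration for 48 hours.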 A number with no mark means an inactive call. Active and inactive are the calls of the source. The calls were made as follows: active = growth percent below 10; inactive = the rest.

For `COc1cc2oc(-c3cccc(NC(=O)Nc4ccc5c(c4)OCO5)c3)cc(=O)c2c(OC)c1OC`, the growth is 42.1% in [1]; 48.2% in test [2]; 21.4% in test [3]; 83.5% in test [4]; 45.6% in [5]; 45.6% in test [6]. Moreover, the growth in [7] is 62.1%; in [8] it was 38.9%; in [9], 74.2%; in [10], 71.7%; in test [11], 86.2%; in test [12], 49.5%. The growth in test [13] was 17.8%; in test [14], 56%; in test [15], 47.1%; in test [16], 48.6%; in [17], 77.1%; in test [18], 54.8%.
Take `CC(=O)/C=C/c1cc2cc(Cl)ccc2[nH]c1=O`: the growth in test [1] was 76%; in test [2], 76.8%; in [3] it was 102%; in test [4], 68.8%; in test [5] it was 77.5%; in test [6] it was 96.5%. Further, the growth in test [7] was 80.8%; in test [8] it was 69.1%; in [9] it was 99.9%; in [10] it was 87.9%; in test [11] it was 89.3%; in test [12], 77%. The growth in test [13] was 77.5%; in test [14] it was 95.5%; in test [15] it was 92%; in test [16], 87%; in test [17], 90.2%; in [19] it was 69%. Also, the growth in test [18] was 87.1%.
Regarding `CN(C)C/C=C/C(=O)Nc1cc2c(Nc3ccc(F)c(Cl)c3F)ncnc2cc1OCCOC(F)F`, the growth is 9.17% (active) in test [1]; 2.75% (active) in test [2]; -19.4% (active) in [3]; 36.6% in [4]; 11% in test [5]; 37.5% in test [6]. Moreover, the growth in test [7] is 28.9%; in test [8] it was 15.3%; in test [9], 49.4%; in test [10], 44.1%; in test [11], 12.4%; in test [12], 2.22% (active). Besides, the growth in test [13] is 4.31% (active); in test [14], 9.78% (active); in test [15], -7.73% (active); in [16] it was -15.3% (active); in test [17], -47.7% (active); in test [19] it was 26.3%. For the same compound, the growth in [18] is 4.26% (active).
Take `CC(CCc1ccccc1)NC(=O)c1n[nH]c(=O)c2ccccc12` (configuration not stated): the growth in test [1] was 101%; in [2], 105%; in [3], 96.6%; in test [4], 115%; in test [5] it was 95.7%; in test [6], 98.9%. Besides, the growth in test [7] was 93.9%; in test [8], 95.4%; in test [9], 118%; in test [10], 79.2%; in [11], 105%; in test [12], 107%. Besides, the growth was 47.5% in test [13]; 89.6% in test [14]; 97.8% in [15]; 104% in test [16]; 98.4% in [17]; 83.4% in test [19]. For the same compound, in test [18], the growth was 83.4%.
For `COc1ccc(/C=C/c2cc(N3CCOCC3)c3cc(F)c(F)cc3n2)cc1OC`, the growth was 30% in test [1]; 38.9% in test [2]; 48% in [3]; 48.8% in [4]; 38.7% in [5]; 26.2% in test [6]. For the same compound, the growth is 19.9% in test [7]; 1.22% (active) in [8]; 51.4% in test [9]; 45% in test [10]; 44.4% in test [12]; 18.2% in test [13]. In addition, the growth was 31.9% in test [14], 26.4% in test [15], 8.6% (active) in test [16] and 9.14% (active) in test [18].
In the case of `O=C(/C=C/CN1CCOCC1)Nc1cc2c(Nc3cccc(Cl)c3F)ncnc2cc1OCCOC(F)F`, the growth was 69.2% in [1]; 66.3% in test [2]; 63% in [3]; 81.7% in test [4]; 58.9% in test [5]; 72% in test [7]. Besides, the growth was 80.7% in [8]; 101% in test [9]; 95.9% in [10]; 29.5% in test [11]; 61.8% in test [12]; 36.8% in [13]. For the same compound, the growth in [14] is 57.3%; in test [15], 22.2%; in test [16], 24.9%; in test [17], 7.02% (active); in test [19], 102%; in [18] it was 77.3%.
In the case of `CN(C)c1ccc(/C=C\N=Nc2ccc(Br)cc2)cc1`, the growth is 36.2% in [1]; 52.9% in test [2]; 82% in test [3]; 96.2% in test [4]; 52.3% in test [5]; 76.5% in [6]. For the same compound, the growth in test [7] was 17.2%; in test [8], 13.2%; in test [9], 83.9%; in test [10], 72%; in [12], 65.8%; in test [13], 32.6%. The growth in test [14] was 68.5%; in test [15], 60.4%; in [16], 51.5%; in [19], 29.7%; in test [18], 29.2%.
Regarding `CC[C@]1(O)C[C@@H]2CN(Cc3c([nH]c4ccccc34)[C@@](C(=O)OC)(c3cc4c(cc3OC)N(C)[C@H]3[C@@](O)(C(=O)OC)[C@H](OC(C)=O)[C@]5(CC)[C@@H]6C[C@@H]6CN6CC[C@]43[C@@H]65)C2)C1`, the growth was 60.7% in test [1]; -2.26% (active) in test [2]; 10.1% in test [3]; 51.7% in [4]; 14% in test [5]; 34% in test [7]. Also, the growth in test [8] is 19.1%; in test [9] it was 64.4%; in [10] it was 9.71% (active); in [12], 34.1%; in test [13] it was 68.5%; in test [14], 55.7%. Also, the growth is 47.8% in [15]; 50.6% in test [16]; -8.06% (active) in test [17]; 1.15% (active) in test [19]; 1.8% (active) in [18].
Take `C=C1C(=O)O[C@H]2[C@H]1CC/C(COC(=O)NCc1cc(OC)c(OC)c(OC)c1)=C\CC[C@@]1(C)O[C@@H]21`: the growth was 42.3% in [1]; 21.4% in [2]; 83.8% in test [3]; 72.8% in test [4]; 66.1% in test [5]; 95.2% in test [6]. Besides, the growth in [7] was 38.8%; in test [8], 54.3%; in [9], 63.2%; in test [10] it was 73.8%; in test [11], 75.8%; in [12], 47.6%. Besides, the growth in test [13] was 70.6%; in [14] it was 51.6%; in test [15] it was 45.5%; in [16], 54.1%; in test [17], 109%; in test [19], 6.67% (active). Further, the growth in test [18] was 54.1%.
In the case of `NC(=O)NC(=O)/C=C/C(=O)OCCCl`, the growth is 77.5% in test [1]; 90% in [2]; 80.3% in [3]; 101% in test [4]; 92.1% in test [5]; 106% in test [6]. Moreover, the growth in test [7] was 104%; in [8] it was 98.6%; in [9], 100%; in test [10], 113%; in [12], 104%; in test [13], 89.2%. Besides, the growth in [14] was 72.1%; in test [15] it was 79.9%; in test [16], 99.6%; in [17], 103%; in test [18], 96.9%.
Take `COc1ncc(-c2ccc3ncnc(Nc4cccc(Cl)c4)c3c2)cc1N(S(C)(=O)=O)S(C)(=O)=O`: the growth in test [1] is 54.9%; in test [2] it was 53%; in test [3] it was 41.1%; in test [4] it was 72.8%; in [5], 52.1%; in test [6], 73.6%. Besides, the growth in [7] was 58.1%; in [8], 63.7%; in [9] it was 72.8%; in test [10], 77.4%; in [11], 30%; in test [12], 64.5%. Besides, the growth in test [13] is 25.9%; in test [14] it was 5.88% (active); in test [15] it was 22%; in test [16], 26.8%; in [17], 49.6%; in test [19], 86.8%. Further, the growth in [18] was 69.9%.
As to `Cc1ccc2nc(-c3c(CCCO)noc3N)[nH]c(=O)c2c1`, the growth in [1] is 105%; in test [2], 113%; in [3], 82.2%; in test [4], 113%; in [6], 99.6%; in test [7], 104%. In addition, the growth in [8] was 100%; in test [9], 112%; in test [10], 105%; in test [11], 101%; in [12] it was 111%; in test [13], 47%. Moreover, the growth was 95.5% in [14]; 113% in test [15]; 97.1% in test [16]; 88.5% in [19]; 83.7% in test [18].
Regarding `CC(C)(C)c1ccc(S(=O)(=O)Oc2ccc3c4c(c(=O)oc3c2)CCCCC4)cc1`, the growth in [1] was 30.5%; in test [2] it was 15.8%; in test [3], 39.1%; in test [4], 82%; in [5], 32.9%; in test [6], -3.23% (active). Also, the growth in test [7] was 30.3%; in [8], 43.2%; in [9] it was 39.4%; in [10] it was 45%; in test [12] it was 63.3%; in test [13], 43.4%. Moreover, the growth in [14] was 87.1%; in test [15], 30.3%; in test [17], -0.52% (active); in test [19], 58.6%; in test [18], 54.7%.
Regarding `Cc1ccc(S(=O)(=O)N2CCC(C(=O)Nc3ccc(F)cc3F)CC2)cc1`, the growth in [1] was 103%; in test [2], 75.5%; in [3] it was 93.2%; in [4], 86.5%; in test [5], 93.9%; in test [6] it was 64.8%. Also, the growth is 86.4% in [7]; 82.3% in [8]; 122% in test [9]; 34.2% in test [10]; 94.6% in test [11]; 90.7% in test [12]. For the same compound, the growth was 37.6% in [13]; 85.3% in test [14]; 107% in test [15]; 97.8% in [16]; 83.7% in test [17]; 101% in [19]. Further, the growth in test [18] is 79.2%.
Turning to `C=C1C(=O)O[C@H]2[C@H]1CC/C(COC(=O)NCCc1ccc(Br)cc1)=C\CC[C@@]1(C)O[C@@H]21`, the growth in test [1] was 1.58% (active); in test [2], -46.7% (active); in [3], 56.8%; in test [4] it was 40.9%; in [5], 36.4%; in test [6], 64%. For the same compound, the growth is -54.3% (active) in test [7]; -68.2% (active) in [8]; 30.6% in test [9]; 57.8% in [10]; 57.3% in test [11]; 16.8% in test [12]. The growth is -20.5% (active) in [13]; 25.9% in test [14]; -60.1% (active) in test [15]; 22.6% in test [16]; 79.1% in [17]; 4% (active) in test [19]. For the same compound, the growth in test [18] was -19.1% (active).
`CCCCCCCCCCCCCCCCC(Br)C(=O)O` (configuration not stated): the growth was 83% in [1]; 108% in test [2]; 86.5% in test [3]; 105% in [4]; 103% in test [5]; 103% in [6]. For the same compound, the growth in test [7] is 105%; in test [8], 106%; in test [9], 100%; in [10] it was 94.4%; in test [12], 102%; in [13], 87.9%. The growth in test [14] is 116%; in [15], 96.6%; in test [16], 101%; in [17], 94.7%; in test [18] it was 97.5%.
